Measurements from PubChem BioAssay (NCI).
The panel holds about 83,000 compounds, 20% with a hit somewhere; the sample as a whole holds those more often.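 Note: values are percent growth. 100 is the growth of untreated cells, values between 100 and 0 indicate rising inhibition; between -100 and 0 indicates cell death.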 A number with no mark means an inactive call. The source made the active and inactive calls. The calls were made as follows: active = growth percent below 10; inactive = the rest.

What was measured:
Test in all cases: NCI-60 one-dose screen, 48 h (100 = growth as untreated, 0 = no growth, -100 = all killed)
Conditions in all cases: 10 µM unless noted
SK-MEL-2 melanoma = system: SK-MEL-2 melanoma
EKVX NSCLC = system: EKVX NSCLC
SN12C renal = system: SN12C renal
UO-31 renal = system: UO-31 renal
TK-10 renal = system: TK-10 renal
ACHN renal = system: ACHN renal
CAKI-1 renal = system: CAKI-1 renal
A498 renal = system: A498 renal
CCRF-CEM leukemia = system: CCRF-CEM leukemia

## O=C1/C(=C/c2ccc(Br)cc2)C=C(c2ccccc2)N1CCc1ccccc1
SK-MEL-2 melanoma
  growth: 66%
EKVX NSCLC
  growth: 40.1%
SN12C renal
  growth: 50.1%
UO-31 renal
  growth: 45%
TK-10 renal
  growth: 12.6%
ACHN renal
  growth: 13%
CAKI-1 renal
  growth: 64.3%
A498 renal
  growth: 50.8%
CCRF-CEM leukemia
  growth: 101%

## COC(=O)[C@]12CC[C@@H](C)[C@H](C)[C@@H]1C1=CC[C@@H]3[C@@]4(C)C(C=O)=C[C@@](C)(COS(C)(=O)=O)C4[C@H](O)C[C@@]3(C)[C@]1(C)CC2 (stereo partly specified)
SK-MEL-2 melanoma
  growth: -60.7% (active)
EKVX NSCLC
  growth: -22.4% (active)
SN12C renal
  growth: -40.8% (active)
UO-31 renal
  growth: -96.6% (active)
TK-10 renal
  growth: -73.5% (active)
ACHN renal
  growth: -93.2% (active)
CAKI-1 renal
  growth: -15.6% (active)
A498 renal
  growth: -38.5% (active)
CCRF-CEM leukemia
  growth: -33.8% (active)

## O=C1/C(=C2/C=Nc3ccccc32)N(O)c2ccccc21
SK-MEL-2 melanoma
  growth: 90.4%
EKVX NSCLC
  growth: 66.9%
SN12C renal
  growth: 74.8%
UO-31 renal
  growth: 57.7%
TK-10 renal
  growth: 129%
ACHN renal
  growth: 68.7%
CAKI-1 renal
  growth: 57.8%
A498 renal
  growth: 55.4%
CCRF-CEM leukemia
  growth: 46.2%

## CCc1ccccc1NC(=O)/C(C#N)=C/c1ccc(OC)cc1
SK-MEL-2 melanoma
  growth: 104%
EKVX NSCLC
  growth: 92.7%
SN12C renal
  growth: 94%
UO-31 renal
  growth: 80.5%
TK-10 renal
  growth: 115%
ACHN renal
  growth: 97.4%
CAKI-1 renal
  growth: 103%
A498 renal
  growth: 100%
CCRF-CEM leukemia
  growth: 84.7%
